Test results reported in PubChem BioAssay (Tox21).
“And” between values parts separate entries of the source, which are not always exact repeats. Identical values can stand only once. Results filed as inconclusive are left out. A call without a number means that no potency is given here. The source holds several records for some structures; these can differ, active in one and inactive in another. The source made the active and inactive calls. The call rests on the fitted dose curve; in most records, active means well fitted curve in the direction sought with a large enough effect in the repeat runs; inconclusive means weak or mixed curves; inactive means no such curve, though single readings can be large; an effect the other way counts as inactive or inconclusive.

Key:
[1] = biological target: Cytochrome P450 2D6 (Homo sapiens) (UniProt P10635); test: Cytochrome P450 Family 2 Subfamily D Member 6 (CYP2D6) small molecule antagonists: luciferase reporter qHTS assay (AID 1671196); further: nearly all actives have a fitted effect of over 50% in size; on activity change, negative = inhibition: series mostly up to about 120 µM
Cytochrome P450 2D6 (Homo sapiens), sequence (P10635 whole entry, looked up): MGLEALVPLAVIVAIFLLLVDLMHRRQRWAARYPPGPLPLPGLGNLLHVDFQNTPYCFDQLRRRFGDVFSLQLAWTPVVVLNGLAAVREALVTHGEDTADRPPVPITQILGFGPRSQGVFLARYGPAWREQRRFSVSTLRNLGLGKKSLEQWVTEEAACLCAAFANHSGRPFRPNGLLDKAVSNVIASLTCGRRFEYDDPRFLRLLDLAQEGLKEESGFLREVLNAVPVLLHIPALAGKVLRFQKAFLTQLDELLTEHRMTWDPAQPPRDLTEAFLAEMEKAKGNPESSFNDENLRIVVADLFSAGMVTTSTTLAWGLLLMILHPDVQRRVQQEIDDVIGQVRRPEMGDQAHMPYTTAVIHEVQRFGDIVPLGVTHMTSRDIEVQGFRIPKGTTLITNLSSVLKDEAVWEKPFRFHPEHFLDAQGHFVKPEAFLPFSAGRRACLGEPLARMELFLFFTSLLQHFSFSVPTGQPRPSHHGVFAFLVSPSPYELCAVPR
How it was run: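 Inhibition of CYP2D6 was gauged by loss of luminescence, since light produced tracks the luciferin generated from a proluciferin substrate. A 10 min room-temperature preincubation preceded 1 h NADPH-supported turnover.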

[2] = biological target: Cytochrome P450 2C19 (Homo sapiens) (UniProt P33261); test: Cytochrome P450 Family 2 Subfamily C Member 19 (CYP2C19) small molecule antagonists: luciferase reporter qHTS assay (AID 1671197); further: nearly all actives have a fitted effect of over 65% in size; on activity change, negative = inhibition: series mostly up to about 120 µM
Cytochrome P450 2C19 (Homo sapiens), sequence (P33261 whole entry, looked up): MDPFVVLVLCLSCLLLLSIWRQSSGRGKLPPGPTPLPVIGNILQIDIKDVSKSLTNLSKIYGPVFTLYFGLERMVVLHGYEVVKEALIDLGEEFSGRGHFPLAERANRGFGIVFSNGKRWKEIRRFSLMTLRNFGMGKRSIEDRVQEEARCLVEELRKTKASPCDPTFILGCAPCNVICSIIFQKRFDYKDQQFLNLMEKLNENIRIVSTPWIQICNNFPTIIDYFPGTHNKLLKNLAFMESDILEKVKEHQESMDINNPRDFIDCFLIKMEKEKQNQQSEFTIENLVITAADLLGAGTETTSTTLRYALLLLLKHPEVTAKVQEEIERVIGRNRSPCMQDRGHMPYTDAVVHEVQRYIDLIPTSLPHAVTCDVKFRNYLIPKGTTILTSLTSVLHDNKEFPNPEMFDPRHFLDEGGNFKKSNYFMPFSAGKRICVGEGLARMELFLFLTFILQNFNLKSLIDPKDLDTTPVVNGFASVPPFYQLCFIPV
How it was run: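 First, compounds are pinned into enzyme-substrate mix and held 10 min at room temperature. Second, NADPH regeneration solution is added and plates incubate 1 h at 37C. Third, detection reagent is added and luminescence read after 20 min.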

[3] = biological target: Cytochrome P450 2C9 (Homo sapiens) (UniProt P11712); test: Cytochrome P450 Family 2 Subfamily C Member 9 (CYP2C9) small molecule antagonists: luciferase reporter qHTS assay (AID 1671198); further: nearly all actives have a fitted effect of over 50% in size; on activity change, negative = inhibition: series mostly up to about 120 µM
Cytochrome P450 2C9 (Homo sapiens), sequence (P11712 whole entry, looked up): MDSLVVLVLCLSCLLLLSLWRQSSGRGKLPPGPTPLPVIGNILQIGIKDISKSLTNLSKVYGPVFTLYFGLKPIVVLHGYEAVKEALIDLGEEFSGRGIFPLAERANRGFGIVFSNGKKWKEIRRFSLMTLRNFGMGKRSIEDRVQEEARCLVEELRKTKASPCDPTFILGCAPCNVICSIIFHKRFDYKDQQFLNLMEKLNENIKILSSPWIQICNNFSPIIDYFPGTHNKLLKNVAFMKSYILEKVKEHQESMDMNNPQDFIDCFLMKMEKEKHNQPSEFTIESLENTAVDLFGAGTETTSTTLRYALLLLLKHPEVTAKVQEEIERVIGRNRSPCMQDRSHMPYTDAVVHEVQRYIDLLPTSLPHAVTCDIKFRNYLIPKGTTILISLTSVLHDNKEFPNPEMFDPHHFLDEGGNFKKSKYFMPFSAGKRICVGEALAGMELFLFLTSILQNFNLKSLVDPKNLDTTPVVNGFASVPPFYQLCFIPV
How it was run: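 P450-Glo proluciferin substrate with CYP2C9 enzyme; 10 min RT preincubation, then NADPH regeneration 1 h at 37C; luciferin detection reagent 20 min RT, luminescence in relative luminescence units.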

[4] = biological target: Cytochrome P450 1A2 (Homo sapiens) (UniProt P05177); test: Cytochrome P450 Family 1 Subfamily A Member 2 (CYP1A2) small molecule antagonists: luciferase reporter qHTS assay (AID 1671199); further: nearly all actives have a fitted effect of over 50% in size; on activity change, negative = inhibition: series mostly up to about 120 µM
Cytochrome P450 1A2 (Homo sapiens), sequence (P05177 whole entry, looked up): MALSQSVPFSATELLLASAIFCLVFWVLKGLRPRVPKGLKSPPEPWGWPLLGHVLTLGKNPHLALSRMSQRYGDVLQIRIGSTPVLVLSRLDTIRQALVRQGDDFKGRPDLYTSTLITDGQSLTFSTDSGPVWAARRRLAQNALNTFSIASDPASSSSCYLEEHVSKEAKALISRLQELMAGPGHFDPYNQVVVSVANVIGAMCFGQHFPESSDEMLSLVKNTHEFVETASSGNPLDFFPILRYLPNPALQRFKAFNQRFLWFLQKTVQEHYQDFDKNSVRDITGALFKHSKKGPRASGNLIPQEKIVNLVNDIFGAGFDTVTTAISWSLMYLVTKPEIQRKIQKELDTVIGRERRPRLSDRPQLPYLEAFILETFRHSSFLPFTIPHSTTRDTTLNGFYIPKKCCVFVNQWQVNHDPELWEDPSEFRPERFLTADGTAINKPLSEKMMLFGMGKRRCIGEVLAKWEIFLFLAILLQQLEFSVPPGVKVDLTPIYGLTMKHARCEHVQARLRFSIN
How it was run: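 Signal from luciferin formed by CYP1A2 from a proluciferin substrate is read as luminescence, expressed in relative luminescence units. Compounds sit with enzyme 10 min, NADPH-driven reaction runs 1 h, all at room temperature.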

[5] = biological target: Voltage-gated inwardly rectifying potassium channel KCNH2 (Homo sapiens) (UniProt Q12809); test: Human Ether-a-go-go-Related Gene (hERG) channel small molecule antagonists: fluorescence cell-based qHTS assay (AID 1671200); further: nearly all actives have a fitted effect of over 50% in size;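 on activity change, negative = inhibition: hERG-expressing U2OS cells given a thallium stimulus after FluxOR II dye loading; series mostly up to about 77 µM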
Voltage-gated inwardly rectifying potassium channel KCNH2 (Homo sapiens), sequence (Q12809 whole entry, looked up): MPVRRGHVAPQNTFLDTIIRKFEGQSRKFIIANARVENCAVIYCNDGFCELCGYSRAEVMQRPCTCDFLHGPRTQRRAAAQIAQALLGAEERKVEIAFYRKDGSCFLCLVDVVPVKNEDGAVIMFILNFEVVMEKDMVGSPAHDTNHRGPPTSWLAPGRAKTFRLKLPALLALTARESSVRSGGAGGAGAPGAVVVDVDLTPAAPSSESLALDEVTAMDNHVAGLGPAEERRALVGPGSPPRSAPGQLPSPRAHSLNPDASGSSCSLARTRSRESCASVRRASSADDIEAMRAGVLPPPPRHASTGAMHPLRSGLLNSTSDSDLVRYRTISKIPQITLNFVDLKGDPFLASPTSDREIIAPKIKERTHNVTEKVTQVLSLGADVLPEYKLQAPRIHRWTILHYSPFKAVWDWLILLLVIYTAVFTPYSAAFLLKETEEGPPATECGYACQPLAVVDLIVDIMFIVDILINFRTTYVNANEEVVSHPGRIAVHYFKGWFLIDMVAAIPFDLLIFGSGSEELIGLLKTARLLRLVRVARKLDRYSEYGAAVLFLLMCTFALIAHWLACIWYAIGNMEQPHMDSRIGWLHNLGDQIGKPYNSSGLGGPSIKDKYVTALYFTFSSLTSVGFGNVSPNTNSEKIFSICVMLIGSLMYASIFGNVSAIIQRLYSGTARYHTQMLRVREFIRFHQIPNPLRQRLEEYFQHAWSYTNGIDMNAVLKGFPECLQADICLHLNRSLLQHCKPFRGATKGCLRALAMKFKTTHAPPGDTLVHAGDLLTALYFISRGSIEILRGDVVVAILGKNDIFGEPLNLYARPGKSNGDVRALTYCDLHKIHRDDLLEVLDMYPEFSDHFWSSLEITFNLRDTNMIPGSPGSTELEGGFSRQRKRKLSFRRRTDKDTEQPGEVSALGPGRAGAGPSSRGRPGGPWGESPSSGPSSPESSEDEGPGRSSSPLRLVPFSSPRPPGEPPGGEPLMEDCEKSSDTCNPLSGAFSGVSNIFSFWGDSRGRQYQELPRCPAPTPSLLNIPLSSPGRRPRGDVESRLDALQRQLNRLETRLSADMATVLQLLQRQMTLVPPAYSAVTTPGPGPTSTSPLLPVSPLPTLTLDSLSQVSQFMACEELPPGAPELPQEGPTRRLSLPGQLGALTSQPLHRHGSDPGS
How it was run: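 In this thallium-flux screen, overnight-cultured U2OS cells bearing the channel are dye-loaded in darkness for an hour, rested 10 min at room temperature, and then monitored kinetically at 480/540 nm for two minutes post-stimulus.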

[6] = biological target: Cytochrome P450 3A4 (Homo sapiens) (UniProt P08684); test: Cytochrome P450 Family 3 Subfamily A Member 4 (CYP3A4) small molecule antagonists: luciferase reporter qHTS assay (AID 1671201); further: nearly all actives have a fitted effect of over 50% in size; on activity change, negative = inhibition: series mostly up to about 120 µM
Cytochrome P450 3A4 (Homo sapiens), sequence (P08684 whole entry, looked up): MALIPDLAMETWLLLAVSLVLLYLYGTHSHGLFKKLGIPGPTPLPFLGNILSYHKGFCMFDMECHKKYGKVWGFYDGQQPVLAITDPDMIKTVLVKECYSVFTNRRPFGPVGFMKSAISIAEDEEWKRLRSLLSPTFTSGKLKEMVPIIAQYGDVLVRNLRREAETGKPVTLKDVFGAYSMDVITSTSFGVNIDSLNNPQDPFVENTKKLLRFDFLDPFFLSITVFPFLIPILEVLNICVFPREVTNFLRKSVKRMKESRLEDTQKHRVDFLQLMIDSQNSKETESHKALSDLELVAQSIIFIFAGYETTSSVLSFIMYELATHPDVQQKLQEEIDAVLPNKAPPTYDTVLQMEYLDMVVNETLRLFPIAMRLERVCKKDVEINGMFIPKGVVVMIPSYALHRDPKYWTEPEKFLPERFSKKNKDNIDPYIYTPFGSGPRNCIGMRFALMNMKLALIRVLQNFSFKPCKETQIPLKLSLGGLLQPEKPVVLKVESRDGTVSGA
How it was run: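 CYP3A4 activity was followed with a P450-Glo proluciferin substrate. Test compounds in DMSO were preincubated 10 min; NADPH regeneration then ran 1 h, and light output was read 20 min after detection reagent.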
Potency means the concentration at half of the fitted maximal effect.

Row | Compound | Potency [1] | Potency [2] | Potency [3] | Potency [4] | Potency [5] | Potency [6] | activity change, negative = inhibition [2] | activity change, negative = inhibition [3] | activity change, negative = inhibition [4]
1 | COC(=O)c1ccc(C(=O)OC)cc1 | inactive | 18.1 µM (active) and inactive | 40.5 µM (active) and inactive | 25.5 µM (active) and 10 µM (active) | inactive | inactive | – | – | –
2 | O=C(Oc1ccccc1)c1ccc(O)cc1 | inactive | 40.2 µM (active) and 22.4 µM (active) | 11.3 µM (active) and 25.2 µM (active) | 28.5 µM (active) and 35.6 µM (active) | inactive | inactive | – | – | –
3 | CC1COc2ccccc2N1C(=O)C(Cl)Cl (centres undefined) | 15.9 µM (active) and inactive | 7.09 µM (active) and 6.32 µM (active) | 15.9 µM (active) and 28.2 µM (active) | 79.5 µM (active) and inactive | inactive | inactive | – | – | –
4 | CCOC(=O)[C@H](CCc1ccccc1)N[C@@H](C)C(=O)N1Cc2ccccc2C[C@H]1C(=O)O | – | 35.8 µM (active) and inactive | 8.02 µM (active) and 12.3 µM (active) | inactive | inactive | – | – | – | –
5 | C=C(C)C(=O)OCCCCCC | inactive | inactive | inactive | inactive | inactive | inactive | – | – | –
6 | CCCCCC/C=C/CCCCCCCC(=O)O | inactive | inactive | inactive | inactive | inactive | inactive | – | – | –
7 | O=C(O)c1ccc([N+](=O)[O-])cc1 | – | inactive | inactive | inactive | inactive | inactive | – | – | –
8 | CCCCCCC(C)(C)S | inactive | 22.6 µM (active) and inactive | 32 µM (active) and inactive | – | inactive | inactive | – | – | –
9 | CCc1ccccc1O | – | 17.7 µM (active) and inactive | 35.4 µM (active) | 31.6 µM (active) | inactive | 31.6 µM (active) and inactive | – | – | –
10 | CC1Cc2ccccc2N1NC(=O)c1ccc(Cl)c(S(N)(=O)=O)c1 (centres undefined) | – | inactive | inactive | inactive | inactive | – | – | – | –
11 | CC(C)(N=C=O)c1cccc(C(C)(C)N=C=O)c1 | – | 79.1 µM (active) and inactive | inactive | inactive | inactive | 2.81 µM (active) and 7.96 µM (active) | – | – | –
12 | CN(C)c1ccc(C(=N)c2ccc(N(C)C)cc2)cc1 | 125 nM (active) and 76.7 nM (active) | 5.57 µM (active) and 15.3 µM (active) | inactive | 17.6 µM (active) and 21.6 µM (active) | 48.4 µM (active) | 39.4 µM (active) | – | – | –
13 | Clc1cc(Cl)c(Cl)cc1Cl | inactive | inactive | inactive | – | inactive | inactive | – | – | –
14 | O=c1c(-c2ccc(O)cc2)coc2cc(O)ccc12 | – | 49.8 µM (active) | 280 nM (active) and 159 nM (active) | 31.4 µM (active) and 39.9 µM (active) | inactive | – | – | – | –
15 | CC(=O)CCc1ccccc1 | inactive | 81 µM (active) and inactive | inactive | inactive | inactive | inactive | – | – | –
16 | CC#C[C@]1(O)CC[C@H]2[C@@H]3CCC4=CC(=O)CCC4=C3[C@@H](c3ccc(N(C)C)cc3)C[C@@]21C | – | 20 µM (active) | 2.24 µM (active) and 2.75 µM (active) | inactive | – | – | – | – | –
17 | COC(=O)Nc1nc2ccc(Sc3ccccc3)cc2[nH]1 | inactive | 25.2 µM (active) and inactive | – | 12.6 µM (active) | inactive | inactive | – | – | –
18 | C=C(C#N)C(=O)OCC | 44.7 µM (active) | inactive and 56.4 µM (active) | inactive and 63.3 µM (active) | inactive | inactive | inactive | – | – | –
19 | C[C@@H](O)[C@H]1C(=O)N2C(C(=O)O)=C(S[C@@H]3CN[C@H](C(=O)N(C)C)C3)[C@H](C)[C@H]12 | 17.4 µM (active) and inactive | inactive | – | 15.5 µM (active) and inactive | inactive | inactive | – | – | –
20 | C=C(C)C(=O)OCCC[Si](OC)(OC)OC | 62.6 µM (active) and inactive | 22.2 µM (active) | 15.7 µM (active) | inactive | inactive | 3.14 µM (active) and 63.3 µM (active) | – | – | –
21 | Cc1cc(=O)[nH]c(C(C)C)n1 | inactive | inactive | inactive | – | inactive | inactive | – | – | –

Row | Compound | Potency [1] | Potency [2] | Potency [3] | Potency [4] | Potency [5] | Potency [6] | activity change, negative = inhibition [2] | activity change, negative = inhibition [3] | activity change, negative = inhibition [4]
22 | NCCNCCNCCNCCN | – | 63 µM (active) | – | – | inactive | inactive | 36.2% [at 10.5 µM] (inactive) | 8.07% [at 10.5 µM] (inactive) | 8.65% [at 10.5 µM] (inactive)
23 | O=C(Cl)c1c(Cl)c(Cl)c(C(=O)Cl)c(Cl)c1Cl | – | inactive | inactive | inactive | inactive | inactive | – | – | –
24 | CCOC(=O)C1OC1c1ccccc1 (centres undefined) | inactive | 36.3 µM (active) | – | 32.4 µM (active) and 22.4 µM (active) | inactive | inactive | – | – | –
25 | COC(=O)c1ccccc1O | – | 35.7 µM (active) and inactive | inactive | 6.35 µM (active) | inactive | inactive | – | – | –
26 | O=Nc1ccc(O)cc1 | 39 µM (active) | 17.4 µM (active) | – | 31 µM (active) and 39.9 µM (active) | inactive | inactive | – | – | –
27 | NCc1cccc(CN)c1 | 580 nM (active) and 35.6 µM (active) | 36.6 µM (active) and 31.7 µM (active) | 36.6 µM (active) and 39.9 µM (active) | 35.6 µM (active) | inactive | 36.6 µM (active) and 2.83 µM (active) | – | – | –
28 | CC(C)n1c(/C=C/[C@@H](O)C[C@@H](O)CC(=O)O)c(-c2ccc(F)cc2)c2ccccc21 | inactive | inactive | – | – | inactive | inactive | – | – | –
29 | CCCCC(CC)C(=O)OCCOCCOCCOC(=O)C(CC)CCCC (centres undefined) | inactive | 40.4 µM (active) and 17.8 µM (active) | 25.5 µM (active) and 7.96 µM (active) | – | inactive | 7.18 µM (active) and 8.94 µM (active) | – | – | –
30 | COCC(=O)O | inactive | 73 µM (active) and inactive | inactive | inactive | inactive | inactive | – | – | –
31 | Nc1c(S(=O)(=O)O)cc(Br)c2c1C(=O)c1ccccc1C2=O | inactive | inactive | 16.3 µM (active) and 7.96 µM (active) | 3.24 µM (active) and 2 µM (active) | inactive | inactive | – | – | –
32 | CCCCC/C=C\C/C=C\CCCCCCCC(=O)OC | – | 55.8 µM (active) and 11.2 µM (active) | 35.2 µM (active) and 7.96 µM (active) | 35.6 µM (active) | inactive | inactive and 7.1 µM (active) | – | – | –
33 | CN(C)c1cccc(O)c1 | – | 2.56 µM (active) and 3.56 µM (active) | 16.1 µM (active) and 12.6 µM (active) | 32.2 µM (active) and 31.7 µM (active) | inactive | – | – | – | –
34 | CN(CCOc1ccc(CC2SC(=O)NC2=O)cc1)c1ccccn1 (centres undefined) | – | inactive | 62.9 µM (active) and inactive | inactive | inactive | – | – | – | –
35 | O=S(=O)(O)CCS | 31.3 µM (active) and inactive | inactive | – | inactive | inactive | inactive | – | – | –
36 | C/C=C(C)/C=C/C=C(C)C | inactive | 70.2 µM (active) and 79.6 µM (active) | – | 39.9 µM (active) | inactive | 31.3 µM (active) and 35.6 µM (active) | – | – | –
37 | Nc1cc(-c2ccncc2)c[nH]c1=O | – | 8.94 µM (active) and 3.89 µM (active) | 14.2 µM (active) and 12.3 µM (active) | 35.6 µM (active) | inactive | – | – | – | –
38 | O=[N+]([O-])c1cc(N(CCO)CCO)ccc1NCCO | – | 22.4 µM (active) and 39.9 µM (active) | 35.5 µM (active) and 39.9 µM (active) | 35.5 µM (active) and 35.6 µM (active) | inactive | 35.5 µM (active) and 39.9 µM (active) | – | – | –
39 | CC1(C)CC(N=C=O)CC(C)(CN=C=O)C1 (centres undefined) | 25.5 µM (active) and 39.9 µM (active) | 18.1 µM (active) and inactive | – | inactive | inactive | 4.05 µM (active) and 2 µM (active) | – | – | –
40 | Nc1nc2ncc(CNc3ccc(C(=O)N[C@@H](CCC(=O)O)C(=O)O)cc3)nc2c(=O)[nH]1 | inactive | 56.4 µM (active) and inactive | inactive | – | inactive | inactive | – | – | –
41 | Cc1ccc(N)c(S(=O)(=O)O)c1 | inactive | 71.9 µM (active) and inactive | 45.4 µM (active) | – | inactive | inactive | – | – | –
